# Measurements published in PubChem BioAssay.
# Target: Follistatin (Homo sapiens) (UniProt P19883)
# Assay: FST protein binding to printed compounds – biochemical, small-molecule microarray, 635/667 nm fluorescence, primary screen (AID 1132)
# Details: 635 nm fluorescence, higher = more signal
# Sequence of Follistatin (Homo sapiens) (P19883 whole entry, looked up): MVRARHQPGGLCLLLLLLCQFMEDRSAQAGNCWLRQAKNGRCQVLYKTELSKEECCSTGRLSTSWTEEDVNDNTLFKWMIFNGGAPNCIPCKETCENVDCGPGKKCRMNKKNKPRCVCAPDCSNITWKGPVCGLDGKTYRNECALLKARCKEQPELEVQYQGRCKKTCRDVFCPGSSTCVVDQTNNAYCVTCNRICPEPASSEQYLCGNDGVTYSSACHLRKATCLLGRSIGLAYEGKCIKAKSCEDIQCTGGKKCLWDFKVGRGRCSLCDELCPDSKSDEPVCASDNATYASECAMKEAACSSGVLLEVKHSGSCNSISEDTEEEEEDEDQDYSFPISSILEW
row,SMILES,composite z-score
1,CC(C)NC(=O)[C@@]1(Cc2ccccc2I)c2ccccc2C(=O)N(C2CCCCC2)[C@H]1c1ccc(CO)cc1,1.17
2,COc1ccc([Si](C)(C)[C@H]2[C@H](CC(=O)N3Cc4ccccc4C[C@H]3CO)O[C@@]3(C(=O)N(Cc4cccc(N5CCOC5=O)c4)c4ccccc43)[C@@H]2C)cc1,1.31
3,O=C1NC(=O)C2C1C=CC(C(O)C=Cc1ccc([N+](=O)[O-])cc1)N2Nc1ccccn1 (stereo unspecified),0.637
4,CO[C@H]1COC(=O)CC=C[C@H](C)[C@@H](OC)COC(=O)CC=C[C@@H]1C,0.956
5,COc1cc(Cc2cc3c(c(CCc4ccccc4)n2)[Si](C(C)C)(C(C)C)OC3)cc(OC)c1OC,0.694
6,NC(=O)NCC#Cc1ccc2c(c1)[C@]1(C(=O)N2)[C@H](C(N)=O)[C@H]2C(=O)O[C@H](c3ccccc3)[C@H](c3ccccc3)N2[C@@H]1c1ccccc1OCCO,1.23
7,COCCOC(=O)N1C(=O)[C@@]2(c3cc(C#CCNC(N)=O)ccc31)[C@H](C(=O)N1CCCCCCC1)[C@H]1C(=O)O[C@H](c3ccccc3)[C@H](c3ccccc3)N1[C@@H]2c1ccccc1OCCO,1.33
8,C=CCC(OC(C)=O)[C@@H]1[C@@H](N(Cc2ccc(-c3ccccc3)cc2)C(=O)c2ccc(-c3ccccc3)cc2)c2cc(OCCCO)ccc2N1C(=O)Cc1ccc(OC)cc1 (stereo partly specified),0.856
9,C[C@H]1C2[C@H](Cc3ccccc3)NC(=O)[C@]23C(=O)N[C@H](Cc2ccccc2)C(=O)N[C@@H](Cc2ccccc2)C(=O)NC/C=C\C/C=C/C3[C@@H]2O[C@]12C (stereo partly specified),0.162
10,CCOC(=O)C1=C[C@@H](c2ccccc2)N(S(=O)(=O)c2ccc(C)cc2)[C@H]1c1ccc(F)cc1,1.06
11,CC(C)[Si](OCCCNS(=O)(=O)c1ccc(Br)cc1)(C(C)C)C(C)C,0.928
